Columns and labels:
Conditions in all cases: treatment time: 24 h
A549-ACTB-RAB5A [1] = assay: lowest phenotypically active concentration; higher = less potent
Procedure, shortened: (§1)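 Each of fifteen gene-edited A549, HepG2 and WPMY1 reporter lines, marked with BFP for segmentation and GFP and RFP/FusionRed, was treated in four wells at 0.3, 1, 3 or 9 µM for 24 h prior to live imaging. Normalisation of per-well live-cell features used solvent control wells. Deviation needed ≥3 of 4 wells beyond the 95th percentile of control Euclidean distances, and reproducibility needed a median replicate Pearson correlation above the 95th percentile of non-replicates. Both were required for phenotypic activity.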

A549-CANX-COX4 [2] = assay: as above
Procedure, shortened: as §1

A549-GM130-SQSTM1 [3] = assay: as above
Procedure, shortened: as §1

A549-TP53BP1-CLTA [4] = assay: as above
Procedure, shortened: as §1

A549-TUBA1B-RELA [5] = assay: as above
Procedure, shortened: as §1

A549-ACTB-RAB5A [6] = assay: phenotypically active (imaging signature differs from DMSO and reproducible) at any of 0.3-9 uM (binary (1 = active, 0 = inactive)); higher = active
Procedure, shortened: as §1

A549-CANX-COX4 [7] = assay: as above
Procedure, shortened: as §1

A549-GM130-SQSTM1 [8] = assay: as above
Procedure, shortened: as §1

A549-TP53BP1-CLTA [9] = assay: as above
Procedure, shortened: as §1

A549-TUBA1B-RELA [10] = assay: as above
Procedure, shortened: as §1

HepG2-ACTB-RAB5A = assay: as above
Procedure, shortened: as §1

HepG2-CANX-COX4 = assay: as above
Procedure, shortened: as §1

HepG2-GM130-SQSTM1 = assay: as above
Procedure, shortened: as §1

HepG2-TP53BP1-CLTA = assay: as above
Procedure, shortened: as §1

HepG2-TUBA1B-RELA = assay: as above
Procedure, shortened: as §1

WPMY1-ACTB-RAB5A = assay: as above
Procedure, shortened: as §1

WPMY1-CANX-COX4 = assay: as above
Procedure, shortened: as §1

WPMY1-GM130-SQSTM1 = assay: as above
Procedure, shortened: as §1

WPMY1-TP53BP1-CLTA = assay: as above
Procedure, shortened: as §1

WPMY1-TUBA1B-RELA = assay: as above
Procedure, shortened: as §1

Compound	lowest phenotypically active concentration (A549-ACTB-RAB5A [1]) [µM]	lowest phenotypically active concentration (A549-CANX-COX4 [2]) [µM]	lowest phenotypically active concentration (A549-GM130-SQSTM1 [3]) [µM]	lowest phenotypically active concentration (A549-TP53BP1-CLTA [4]) [µM]	lowest phenotypically active concentration (A549-TUBA1B-RELA [5]) [µM]	phenotypically active (A549-ACTB-RAB5A [6])	phenotypically active (A549-CANX-COX4 [7])	phenotypically active (A549-GM130-SQSTM1 [8])	phenotypically active (A549-TP53BP1-CLTA [9])	phenotypically active (A549-TUBA1B-RELA [10])	phenotypically active (HepG2-ACTB-RAB5A)	phenotypically active (HepG2-CANX-COX4)	phenotypically active (HepG2-GM130-SQSTM1)	phenotypically active (HepG2-TP53BP1-CLTA)	phenotypically active (HepG2-TUBA1B-RELA)	phenotypically active (WPMY1-ACTB-RAB5A)	phenotypically active (WPMY1-CANX-COX4)	phenotypically active (WPMY1-GM130-SQSTM1)	phenotypically active (WPMY1-TP53BP1-CLTA)	phenotypically active (WPMY1-TUBA1B-RELA)
COc1cc(N2CCOCC2)ccc1Nc1ncc(Cl)c(Nc2ccccc2NS(C)(=O)=O)n1	3	3	3	3	3	1 (active)	1 (active)	1 (active)	1 (active)	1 (active)	1 (active)	1 (active)	1 (active)	1 (active)	1 (active)	1 (active)	1 (active)	1 (active)	1 (active)	1 (active)
C[C@@H](CN1CCC(n2c(=O)[nH]c3cc(Cl)ccc32)CC1)NC(=O)c1ccc2ccccc2c1	3	9	3	9	3	1 (active)	1 (active)	1 (active)	1 (active)	1 (active)	1 (active)	1 (active)	1 (active)	1 (active)	1 (active)	1 (active)	1 (active)	1 (active)	1 (active)	1 (active)
O=C(CCCCCCC(=O)Nc1cccnc1)NO [Pyroxamide]	3	3	3	9	9	1 (active)	1 (active)	1 (active)	1 (active)	1 (active)	1 (active)	1 (active)	1 (active)	1 (active)	1 (active)	1 (active)	1 (active)	1 (active)	1 (active)	1 (active)
O=C1NCCN1CCN1CCC(c2cn(-c3ccc(F)cc3)c3ccc(Cl)cc23)CC1 [sertindole]	3	3	3	9	3	1 (active)	1 (active)	1 (active)	1 (active)	1 (active)	1 (active)	1 (active)	1 (active)	1 (active)	1 (active)	1 (active)	1 (active)	1 (active)	1 (active)	1 (active)
OC[C@H]1O[C@@H](n2cnc3c(NCc4ccco4)ncnc32)[C@H](O)[C@@H]1O [Kinetin riboside]	1	3	3	3	3	1 (active)	1 (active)	1 (active)	1 (active)	1 (active)	1 (active)	1 (active)	1 (active)	1 (active)	1 (active)	1 (active)	1 (active)	1 (active)	1 (active)	1 (active)
NCC(=O)Nc1ccc(-n2nc(C(F)(F)F)cc2-c2ccc3c(ccc4ccccc43)c2)cc1	1	1	1	1	1	1 (active)	1 (active)	1 (active)	1 (active)	1 (active)	1 (active)	1 (active)	1 (active)	1 (active)	1 (active)	1 (active)	1 (active)	1 (active)	1 (active)	1 (active)
COc1ccc2cc1Oc1ccc(cc1)C[C@H]1c3cc(c(OC)cc3CCN1C)Oc1c(OC)c(OC)cc3c1[C@H](C2)N(C)CC3 [Tetrandrine]	≤ 0.3	1	≤ 0.3	1	≤ 0.3	1 (active)	1 (active)	1 (active)	1 (active)	1 (active)	1 (active)	1 (active)	1 (active)	1 (active)	1 (active)	1 (active)	1 (active)	1 (active)	1 (active)	1 (active)
C/C=C1\NC(=O)[C@H]2CSSCCC=C[C@H](CC(=O)N[C@H](C(C)C)C(=O)N2)OC(=O)[C@H](C(C)C)NC1=O	≤ 0.3	≤ 0.3	≤ 0.3	≤ 0.3	≤ 0.3	1 (active)	1 (active)	1 (active)	1 (active)	1 (active)	1 (active)	1 (active)	1 (active)	1 (active)	1 (active)	1 (active)	1 (active)	1 (active)	1 (active)	1 (active)
C[C@H]1COCCN1c1cc(C2(S(=O)(=O)C3CC3)CC2)nc(-c2ccc(NC(=S)NCCO)cc2)n1	≤ 0.3	≤ 0.3	≤ 0.3	≤ 0.3	≤ 0.3	1 (active)	1 (active)	1 (active)	1 (active)	1 (active)	1 (active)	1 (active)	1 (active)	1 (active)	1 (active)	1 (active)	1 (active)	1 (active)	1 (active)	1 (active)
Cc1ccc(-n2nc(C(C)(C)C)cc2NC(=O)Nc2ccc(OCCN3CCOCC3)c3ccccc23)cc1	3	9	3	9	3	1 (active)	1 (active)	1 (active)	1 (active)	1 (active)	1 (active)	1 (active)	1 (active)	1 (active)	1 (active)	1 (active)	1 (active)	1 (active)	1 (active)	1 (active)
O=C(CCCCCN1C(=O)c2cccc3cccc(c23)C1=O)NO [Scriptaid]	≤ 0.3	1	≤ 0.3	1	≤ 0.3	1 (active)	1 (active)	1 (active)	1 (active)	1 (active)	1 (active)	1 (active)	1 (active)	1 (active)	1 (active)	1 (active)	1 (active)	1 (active)	1 (active)	1 (active)
